Activity calls are given as the source filed them.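 The calls were made as follows: active = response relative to DMSO over 150%; inconclusive = yeast strain with under 70 recorded events; inactive = the rest.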

The nature of the experiment: yeast AGP1-GFP fluorescence change, single-dose confirmation – cell-based, flow cytometry, S. cerevisiae, cherry pick set 3 (AID 504334).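 Also: median GFP fluorescence per well by flow cytometry over the all cells gate; ratio of sample to mean DMSO control signal so DMSO = 100% not 0%.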 The note with it: S. cerevisiae AGP1-GFP strain, 3 h, at 10 µM, active compounds read high. On the technique in general: In flow cytometry, cells or beads pass a laser one at a time.
Consider `Nc1c(C(=O)O)ccc2c1C(=O)c1ccccc1C2=O`, for which the percent response vs DMSO was 114% (inactive).
To `CSc1nc(Nc2ccc(Cl)cc2)c(C#N)c(=O)[nH]1` belongs 98.4% (inactive).
For `CC(=O)NCCOc1cccc2cccnc12` the value was 101% (inactive); for `OCCN1CCN(c2ncnc3ccc(Br)cc23)CC1`, 99.8% (inactive); for `Cc1cccc(C)c1Nc1ncnc(N)c1[N+](=O)[O-]`, 102% (inactive).
For the compound `C=CCNc1ncnc2ccc(Br)cc12`, the percent response vs DMSO was 101% (inactive).
For `O=C(O)c1ccc2cccnc2c1O` the value was 99.8% (inactive); for `COc1cccc(OCc2cc(C(=O)N3CCN(C)C(c4ccccc4)C3)no2)c1` (centres undefined), 101% (inactive); for `N#Cc1c(N)nc(N)nc1Nc1ccc(Br)cc1`, 98.4% (inactive).
To `Cc1ccc2c(Cl)cc(Cl)c(O)c2n1` belongs 109% (inactive).
With `C[n+]1cccc2cccc([O-])c21`, the percent response vs DMSO was 98.8% (inactive).
Turning to `Nc1ccc(O)c2c1C(=O)c1ccccc1C2=O`, the percent response vs DMSO was 103% (inactive).
For `CC1=CN2C(=N)/C(=C/c3ccc([N+](=O)[O-])o3)C(=O)N=C2S1` the value was 569% (active); for `COCCCNc1nc(N)c([N+](=O)[O-])c(Nc2cc(OC)ccc2OC)n1`, 100% (inactive); for `CC(=O)C(Cl)C(=O)Nc1ccccc1` (centres undefined), 105% (inactive).
For `COCCCNc1nc(N)c([N+](=O)[O-])c(Nc2ccccc2OC)n1` the value was 103% (inactive).
To `Nc1[nH]c(=O)nc(Nc2ccccc2)c1N=O` belongs 101% (inactive); to `Oc1c(Cl)cc(Cl)c2cccnc12`, 98.8% (inactive); to `CS(=O)(=O)c1nc(-c2ccc(F)cc2)cc(C(F)(F)F)n1`, 114% (inactive).
Take `OCCNc1ncnc2ccc(Br)cc12`: the percent response vs DMSO was 101% (inactive).
For `CNc1cccc2c1C(=O)c1ccccc1C2=O` the value was 100% (inactive); for `Nc1cccc2c1C(=O)c1ccc(Cl)cc1C2=O`, 102% (inactive); for `COc1ccccc1Nc1nc(NCCO)nc(N)c1[N+](=O)[O-]`, 99.1% (inactive).
Turning to `O=C(O)c1ccc(C=NNC(=O)c2cccc3ccccc23)cc1`, the percent response vs DMSO was 107% (inactive).
To `Oc1ccc(Cl)c2cccnc12` belongs 109% (inactive); to `COc1ccccc1OCc1cc(C(=O)N2CCN(C)C(c3ccccc3)C2)no1` (centres undefined), 98.8% (inactive); to `Cc1ccc(Nc2cc(=O)[nH]c(=O)[nH]2)cc1Cl`, 102% (inactive).
Turning to `C=CCNc1ncnc2ccccc12`, the percent response vs DMSO was 102% (inactive).
On to `O=c1cc(C(F)(F)F)[nH]c2c(OC(F)(F)F)cccc12`, for which the percent response vs DMSO was 99.4% (inactive).
To `Cc1cccc(N/C=C/C(=O)c2ccc(Cl)cc2)c1` belongs 95.4% (inactive).
To `NC(=O)COc1cccc2cccnc12` belongs 98.1% (inactive).
To `O=C(Nc1cccc2ccccc12)ON=C1CCCCC1` belongs 99.8% (inactive).
Take `COc1ccccc1Nc1nc(NCCCN(C)C)nc(N)c1[N+](=O)[O-]`: the percent response vs DMSO is 102% (inactive).
Regarding `CCN(CC)c1ncnc2ccc(Br)cc12`, the percent response vs DMSO is 97.8% (inactive).
For `O=C(N/N=C/c1ccccc1O)c1cccc2ccccc12` the value was 99.8% (inactive); for `CNc1nc(N)c([N+](=O)[O-])c(Nc2cccc(Cl)c2)n1`, 104% (inactive).
To `O=C(O)CCS(=O)(=O)c1nc(-c2cccs2)cc(C(F)(F)F)n1` belongs 111% (inactive); to `O=C(Nc1ccccc1Cl)ON=C1c2ccccc2-c2ccccc21`, 99.1% (inactive); to `O=C(Nc1nc(-c2ccccn2)cs1)c1ccccc1-n1cnnn1`, 100% (inactive).
